p53ts 39C kill: p53ts cell cytotoxicity, nonpermissive temperature. H1299-p53A138V viability at 39C, ATP luminescence, 24 h. Potency, µM (highest dose often 46.1 µM), without a hit: at the highest dose activity change, negative = cell killing, usual class: cytotoxic. actives 1.5% (n = 130,000). AID 902; note: % is set by controls: 0 for no effect and ±100 for the full control effect; nearly all actives have a fitted effect of over 55% in size
p53ts 32C tox: kills p53ts cells at the permissive temperature; actives 0.93% (n = 130,000); Potency, µM (doses to about 46.1 µM), inactives show at the highest dose activity change, negative = cytotoxicity, hits mostly cytotoxic; AID 924; H1299-p53A138V at 32C, ATP luminescence viability, 24 h;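 note: 0% = DMSO and -100% = full killing by reference compound; nearly all actives have a fitted effect of over 55% in size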
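Cells: H1299 p53ts (A138V), 600/well, pre-incubated 16–30 h at 37C. Cpd up to 46 uM, 24 h, 32C. Readout: ATPlite luminescence, 20 min RT. Normalization: DMSO vs tamoxifen 100 uM. AC50 by Hill equation.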
Peg3 imprint: inducers of genomic imprint erasure in mouse ES cells; mouse ES Peg3-LacZ reporter, beta-gal luminescence, 40 h; Potency, µM (top dose mostly 60.7 µM), inactives show top-dose activity change, positive = activation, actives largely listed as activators; actives 0.02% (n = 110,000)
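Each well holds 300 Peg3LacZ-Neo (maternal) female ES cells incubated 40 h at 37C, 5% CO2. LacZ is measured by BetaGlo luminescence, with AC50 and maximum efficacy derived from dose-response curves.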
The depositor's hits bear a star; u = inconclusive; x = not tested or not shown; ! = a repeat was not active; [ ] = another dose, or the depositor's remark. An excerpt weighted towards active compounds, which were near 1.6% of everything screened. Calls come from the whole dose curve; as a rule, active = well fitted curve in the direction sought with a large enough effect; inconclusive = small, poorly fitted or top-dose-only effect, or another doubt; inactive = no such curve, though single readings can be large; an effect the other way counts as inactive or inconclusive. Potency is the fitted concentration of half-maximal effect.

SMILES	p53ts 39C kill	p53ts 32C tox	Peg3 imprint
CN1CCN(c2ncc3nc(-c4ccc(F)cc4)c(=O)n(C4CC4)c3n2)CC1	-6.2%	-9.7%	2.7%
CC(C)(C)c1ccc(-c2noc(CCC(N)=O)n2)cc1	u	u	-11.1%
N#C/C(=C\c1ccc(-c2cccc(Cl)c2)o1)C(=O)Nc1cccc(C(F)(F)F)c1	12.6µM*	-0.8%	-19.8%[10.9 µM]
CCOC(=O)c1cnc2ccc(Cl)cc2c1Nc1ccc(N2CCOCC2)cc1	-18.9%	-27.5%	-16.2%[10.9 µM]
O=C(NCc1cccc(F)c1)c1ccc(NC(=O)c2nsc3ccccc23)cc1	10µM*	11.2µM*	7.3%[10.9 µM]
Cc1ccc(C)c(NC(=O)Cn2c(=O)n(CCC(C)C)c(=O)c3cccnc32)c1	11.3%	6.0%	-16.1%[10.9 µM]
Cc1ccccc1CNC(=O)c1cnc2sc(N3CCC(C)CC3)nn2c1=O	3.4%	1.6%	-7.8%[10.9 µM]
CCn1ccc2cc(S(=O)(=O)N3CCC(C(=O)NCCc4ccc(C)cc4)CC3)ccc21	-26.7%	15.1%	-10.0%[10.9 µM]
Cc1ccc(CN2CCCn3nc(C(=O)NCC(C)c4ccccc4)cc3C2=O)cc1 (centres undefined)	-21.7%	-3.5%	-14.8%[10.9 µM]
O=C(Nc1ccc(NC(=O)c2ccco2)nc1)c1cccnc1	12.6µM*	10µM*	-46.5%
Cc1cc(C)c(NC(=O)Cn2c(=O)n(CCC(=O)NCc3ccccc3Cl)c(=O)c3sccc32)c(C)c1	-10.6%	5.6%	-2.9%[10.9 µM]
C=CC(C1=CC(=O)C(OC)=CC1=O)c1ccc(OC)cc1 (centres undefined)	17.1%	-9.4%	-45.9%
CCOC(=O)c1c(NC(=O)Cc2coc3cc(C)cc(C)c23)sc2c1CCC2	10.3%	-2.3%	4.2%[10.9 µM]
CCOC(=O)COc1ccc(/C=C(\C#N)c2nc3ccc(C)cc3[nH]2)cc1OC	20.6%	-17.9%	-15.9%[10.9 µM]
COc1ccc(N2CCN(c3ncnc4c3cnn4C)CC2)cc1	-15.0%	1.4%	8.0%[10.9 µM]
CCOC(=O)c1cc(S(=O)(=O)N2CCN(c3ccc(F)cc3)CC2)[nH]n1	-0.8%	-3.1%	7.1%[10.9 µM]
CC(C)(C)OC(=O)N1CCC(c2c(C(=O)N3CCN(c4ccccn4)CC3)cnn2-c2ccccc2Cl)CC1	-8.1%	5.6%	-7.4%[10.9 µM]
Cc1ccc(-n2c(=O)c3ccc(C(=O)NCc4ccco4)cc3n(Cc3ccc(Cl)cc3)c2=O)cc1	12.6µM*	-27.5%	-11.4%[10.9 µM]
COCCCNc1ncnc2c1cnn2-c1ccc(C)cc1C	-1.7%	-5.5%	-1.1%
CCN1CCN(c2cc(C)c3cc(NC(=O)/C=C/c4ccc(OCCC(C)C)cc4)ccc3n2)CC1	6.31µM*	11.8%	-32.3%[10.9 µM]
CCN1CCN(c2cc(C)c3cc(NC(=O)c4cc(OC)c(OC)c(OC)c4)ccc3n2)CC1	-30.0%	-8.2%	-8.4%[10.9 µM]
CCN(CC)c1ccc(NC(=O)c2ccco2)cc1	10µM*	10µM*	-35.9%
CC1=C(C(=O)OCc2ccc(C)cc2)C(c2ccccc2C(F)(F)F)CC(=O)N1 (centres undefined)	u	-16.8%	-10.9%[10.9 µM]
CCCCCCCCCCCCCCCC(=O)OCC(O)C1OC(=O)C(O)=C1O (centres undefined)	x	x	-6.9%
COc1ccc(-c2nc3c(c4c2CC(C)OC4)CN(CCC(C)C)CC3)cc1 (centres undefined)	-7.9%[9.22 µM]	5.9%[9.22 µM]	x
SMILES	p53ts 39C kill	p53ts 32C tox	Peg3 imprint
COc1cccc2cc(C(=O)Nc3ccc(CC(=O)O)cc3)c(=O)oc12	7.94µM*	5.01µM*	-51.6%[10.9 µM]
COCC(=O)/C=C1\Sc2ccccc2N1C	-1.5%	-13.7%	-29.1%
COc1ccc(-n2ncc3c(NCCCOC(C)C)ncnc32)cc1	u	-6.5%	-4.4%[10.9 µM]
CC(C)(C)OC(=O)N1CCC(c2c(C(=O)NCc3ccco3)cnn2-c2ccccc2Cl)CC1	-9.9%	8.7%	-6.6%[10.9 µM]
Cc1ccc(-n2ncc3c(NC4CCCCC4)ncnc32)cc1C	12.6µM*	-15.8%	-22.8%[10.9 µM]
Cc1cnc(CNc2nc(-c3cccc(NS(C)(=O)=O)c3)nc3ccccc23)cn1	4.6%	4.9%	-11.1%
COc1ccc(-n2ncc3c(NC(C)C)ncnc32)cc1	12.6µM*	12.6µM*	x
CCOc1ccc(NC(=O)Cn2cc(C(=O)c3ccc(CC)cc3)c(=O)c3ccc(C)nc32)cc1	3.3%	-2.9%	5.7%[10.9 µM]
Cc1ccc2sc(N(Cc3cccnc3)C(=O)CCOc3ccccc3)nc2c1C	-21.6%	0.3%	u
C=CC[C@@H]1C=C[C@@H](O/N=C2/[C@H]3O[C@@H]3[C@@H](O)[C@H]3[C@H]2CCn2c(=O)n(-c4ccccc4)c(=O)n23)[C@@H](CO)O1	3.6%[9.22 µM]	11.3%[9.22 µM]	x
CCOC(=O)C1CCN(CC(=O)Nc2cc(C)c3c(=O)oc4ccccc4c3n2)CC1	-3.3%	-1.2%	6.1%[10.9 µM]
CC(C)(C)C1CCc2c(sc(NC(=O)c3noc4c3CCCC4)c2C#N)C1 (centres undefined)	2.1%	10.1%	13.1%[10.9 µM]
Cc1cccc(-n2ncc3c(N4CCCC4)ncnc32)c1	5.01µM*	3.16µM*	-22.7%
Cc1ccc2c(c1)C(=O)C(=O)N2Cc1ccc(OC(C)C)cc1	15.8µM*	u	-26.4%[10.9 µM]
CCN(C(=O)CN1C(=O)c2ccccc2Sc2ccc(C(=O)OC)cc21)c1cccc(C)c1	u	31.5%	-18.0%[10.9 µM]
Cn1c(C(=O)NCc2ccc(F)cc2)cc2cc(S(=O)(=O)N3CCCCC3)ccc21	-21.8%	8.4%	-17.7%[10.9 µM]
FC(F)(F)c1cc(CO[C@@H]2CCCN[C@H]2c2ccccc2)cc(C(F)(F)F)c1	20µM*	u	x
CCC(C)Nc1ncnc2c1cnn2-c1ccc(F)cc1 (centres undefined)	7.94µM*	u	-8.7%[10.9 µM]
CCOc1ccccc1N(CC)C(=O)c1cc2c(=O)n(CC)c3ccccc3c2s1	23.8%	35.9%	-13.4%[10.9 µM]
COc1ccc(-c2noc(CNC(=O)c3ccco3)n2)cc1	17.9%	1.7%	-12.9%[10.9 µM]
COc1ccc(C(=O)Nc2ccc(C)cn2)c(OC)c1	0.631µM*	0.501µM*	-88.5%
c1ccc(-n2ncc3c(NC4CCCC4)ncnc32)cc1	10µM*	12.6µM*	-16.6%[10.9 µM]
Cc1cc(C)c(NC(=O)CSc2ncc(S(=O)(=O)c3ccc(C(C)(C)C)cc3)c(=O)[nH]2)c(C)c1	7.9%	5.8%	-1.4%[10.9 µM]
CCOc1ccccc1NC(=O)CSc1nc2cc(OC)c(OC)cc2c2nc(CCn3c(C)nc4ccccc43)nn12	5.01µM*	u	-10.3%[10.9 µM]
CCCCCOc1ccc(/C=C/C(=O)Nc2sc(C(C)=O)c(C)c2C(=O)OCC)cc1OC	17.4%	-3.4%	7.0%[10.9 µM]
SMILES	p53ts 39C kill	p53ts 32C tox	Peg3 imprint
CN(C)CCCN1c2ccccc2CCc2ccc(Cl)cc21	20µM*!	-12.1%	-10.6%
O=C(Nc1cccc2ncccc12)c1cc2ccccc2o1	0.0%	-5.4%	-13.8%
Cc1cccn2c(=O)cc(COc3cccc(NC(=O)c4ccccc4F)c3)nc12	7.94µM*	-4.6%	-2.9%[10.9 µM]
CCOC(=O)c1cccc(NS(=O)(=O)c2ccc(-c3coc(C)n3)cc2)c1	-23.5%	10.3%	12.6%[10.9 µM]
CC(C)c1nnc(NC(=O)c2nc(S(=O)(=O)Cc3ccccc3)ncc2Cl)s1	6.31µM*	20µM*	-30.5%[10.9 µM]
Cc1ccc(C(C)C)c(OCC(=O)Nc2cccc(-c3nc4ncccc4o3)c2)c1	15.8µM*	u	-7.8%[10.9 µM]
O=C(COc1ccc(Cl)cc1Cl)Nc1ccc(Cl)cn1	5.01µM*	5.01µM*	-61.7%
CN(C)Cc1ccccc1-c1nc(NCc2ccccc2)c2ccccc2n1	-24.7%	-24.1%	-22.0%
c1cncc(CNc2nc(-c3ccoc3)nc3ccccc23)c1	6.6%	3.6%	u
Oc1c([C@H](Nc2ccccn2)c2ccccc2)ccc2cccnc12	u	-16.4%[9.22 µM]	-14.7%[10.9 µM]
